High-throughput results as filed in PubChem BioAssay.
BoNT-A LC inh2 = BoNT/A light chain protease inhibitors, primary screen, biochemical, flow cytometry, MLPCN library. multiplex microsphere protease substrate cleavage. inhibition, % at 10 µM. actives 0.17% (n = 360,000); note: plate controls were buffer without enzyme for full effect and enzyme alone for no effect
Autofluor counter = compound fluorescence in toxin protease inhibitor counterscreen. compound autofluorescence counterscreen, microsphere flow cytometry; hits give high values. AID 624483. fluorescence intensity (test concentration not listed). actives 3.1% (n = 360,000); in the data active = fluorescence intensity above about 16000; inconclusive = no clear call, values can overlap the other calls
BoNT-F LC inh = BoNT/F light chain protease inhibitors, primary screen, biochemical, flow cytometry, MLPCN library. actives 0.22% (n = 360,000). inhibition, % at 10 µM. Botulinum neurotoxin type F light chain protease (Clostridium botulinum). Multiplex microsphere protease cleavage assay; in the data active = inhibition above about 35%, passing the limit was not always enough; inconclusive = no clear call, values can overlap the other calls; note: plate controls were buffer without enzyme for full effect and enzyme alone for no effect
SSB-PriA inh = inhibitors of Klebsiella pneumoniae PriA binding to SSB C-terminal tail, primary screen, biochemical, AlphaScreen; AlphaScreen SSBct-PriA binding, biotinylated peptide; inhibition, % at 33 µM; actives 0.6% (n = 430,000); in the data active = inhibition mostly above about 37%, no sharp cut-off; inactive = mostly below about 20%;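 note: plate controls were negative control peptide for no effect and reference peptide for full effect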
MazEF act = activators of E. coli MazEF toxin-antitoxin RNase, primary screen, biochemical, fluorescence, uHTS. Endoribonuclease toxin MazF (Escherichia coli (strain K12)), P0AE70. FAM/BHQ RNA-DNA oligo cleavage fluorescence, 5 h. activation, % at 20 µM. actives 0.32% (n = 350,000); in the data active = activation above about 50%
Anthrax LF inh2 = Bacillus anthracis LF protease inhibitors, primary screen, biochemical, multiplex microsphere, MLPCN library | Lethal factor (Bacillus anthracis), P15917 | multiplex microsphere protease cleavage assay | inhibition, % at 10 µM | actives 0.12% (n = 360,000); note: plate controls were buffer without enzyme for full effect and enzyme alone for no effect
Target sequence (P15917 whole entry, looked up): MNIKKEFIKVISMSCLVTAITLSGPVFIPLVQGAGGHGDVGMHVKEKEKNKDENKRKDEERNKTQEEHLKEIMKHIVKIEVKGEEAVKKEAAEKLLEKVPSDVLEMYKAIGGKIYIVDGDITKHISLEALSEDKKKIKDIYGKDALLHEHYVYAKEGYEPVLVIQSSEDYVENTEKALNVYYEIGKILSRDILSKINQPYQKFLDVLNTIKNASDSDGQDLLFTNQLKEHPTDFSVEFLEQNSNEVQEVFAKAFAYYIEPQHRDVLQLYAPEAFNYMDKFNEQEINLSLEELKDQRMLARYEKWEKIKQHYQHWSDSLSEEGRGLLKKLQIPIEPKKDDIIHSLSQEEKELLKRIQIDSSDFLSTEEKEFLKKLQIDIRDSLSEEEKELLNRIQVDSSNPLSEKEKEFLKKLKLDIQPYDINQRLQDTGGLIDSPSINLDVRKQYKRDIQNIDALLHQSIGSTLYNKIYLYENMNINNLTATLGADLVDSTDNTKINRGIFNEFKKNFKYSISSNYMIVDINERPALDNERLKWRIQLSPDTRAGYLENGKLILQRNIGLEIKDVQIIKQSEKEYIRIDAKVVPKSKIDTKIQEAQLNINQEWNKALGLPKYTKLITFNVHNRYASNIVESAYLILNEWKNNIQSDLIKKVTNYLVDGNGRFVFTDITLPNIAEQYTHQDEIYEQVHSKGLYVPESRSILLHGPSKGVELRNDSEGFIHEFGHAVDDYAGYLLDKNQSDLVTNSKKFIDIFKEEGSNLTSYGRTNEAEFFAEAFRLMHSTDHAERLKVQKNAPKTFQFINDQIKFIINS
An asterisk follows results filed as active; i = inactive; ? = inconclusive; · = no result shown; + = active, no number. Compounds with a hit are over-represented: about 3.3% of the library has one in this group of screens. Cut-off read from the data, not from the text of the source, unless noted: active = inhibition above about 30%; inconclusive = no clear call, values can overlap the other calls; inactive = below that.

SMILES	BoNT-A LC inh2	Autofluor counter	BoNT-F LC inh	SSB-PriA inh	MazEF act	Anthrax LF inh2
Clc1ccc(-c2nnc(SCc3nc4ccccc4[nH]3)o2)c(Cl)c1	0	2272	-7	-7	70*	3
CCCCN(CCCC)c1nc(OC)nc(-n2nnc(C(C)=O)c2C)n1	0	3058	-8	-43	-3	-2
COc1ccccc1OCCn1c(C2CC(=O)N(c3cccc(C(F)(F)F)c3)C2)nc2ccccc21 (configuration not stated)	·	·	·	-6	·	·
COc1cc(C(=O)N2CCN(C3=NS(=O)(=O)c4ccccc43)CC2)cc(OC)c1OC	0	3557	0	·	2	1
Cc1nn(C2CCS(=O)(=O)C2)c2nc(-c3ccccc3)cc(C(=O)NCCCc3ccccc3)c12 (configuration not stated)	·	·	·	-9	·	·
O=S(=O)(c1cccs1)n1cccn1	0	3505	-8	6	6	-4
Cc1ccc(CC(=O)NCCN2CCOCC2)cc1	2	3023	36*	-2	-26	3
CCCC(=O)N1CCN(C2=NS(=O)(=O)c3ccccc32)CC1	?	23423*	-6	0	3	-4
CCCN1CCCc2cc(CCNC(=O)OC)ccc21	·	·	·	64*	·	·
CNC(=O)c1cc2ccc(OC)cc2oc1=O	-1	4349	-10	3	2	-2
COc1ccc(-c2nc(CS(=O)(=O)CC(=O)NCCc3cc(OC)ccc3OC)c(C)o2)cc1	-2	17109*	-2	-9	-3	-3
COC(=O)C1C(O)C(C)C(O)C(C)(O)C=CC=C(C)C(=O)Nc2c(C)c(OC(C)=O)c3c(c2O)C(=O)C(C)=C2OCOC(=C23)C(C)=CC(C)(O)C(O)C(C)C1O (configuration not stated)	·	·	·	-7	·	·
c1nc(N2CCCCCC2)c2[nH]cnc2n1	0	5711	0	-18	4	4
Cc1ccnc(C(=O)NCc2ccc(F)cc2)n1	·	·	·	-8	·	·
O=C(CCn1cnc2c(cnn2-c2ccc(F)cc2)c1=O)NCc1cccnc1	·	·	·	-6	·	·
O=C(NNC(=O)c1ccc(S(=O)(=O)N2CCOCC2)cc1)c1ccccc1	2	3693	45*	-6	-3	-4
COc1ccc(CNC2CCCCC2C)c(OC)c1 (configuration not stated)	3	22181*	2	-7	0	-1
CCOc1ccc(NC(=O)COC(=O)Cn2cnnn2)cc1OCC	0	23264*	-3	-7	-14	-1
COc1ccc(-c2csc(NC(=O)c3cc(Cl)sc3Cl)n2)cc1	·	·	·	-2	·	·
O=C(NCC(c1cccs1)N1CCc2ccccc21)c1ccc2c(c1)OCO2 (configuration not stated)	·	·	·	39*	·	·
COc1cc(NC(=O)C2CC(=O)NC3=C2C(=O)CCC3)c(OC)cc1Cl (configuration not stated)	-3	23479*	-4	-16	0	0
CCCC(C)n1[nH]c(=O)c2c1NC(=O)CSC2c1ccccc1 (configuration not stated)	0	4576	5	-9	12	-4
CCn1c2ccccc2c2nnc(SCC(=O)Nc3ncccn3)nc21	?	21373*	3	-1	-4	-1
CC(C)Oc1ccc(C2c3c(oc4ccccc4c3=O)C(=O)N2CCCN2CCOCC2)cc1 (configuration not stated)	?	24300*	-3	-3	1	-1
CCOc1ccc(C)cc1S(=O)(=O)Nc1ccc2c(c1)OCC(C)(C)C(=O)N2	·	·	·	1	·	·
SMILES	BoNT-A LC inh2	Autofluor counter	BoNT-F LC inh	SSB-PriA inh	MazEF act	Anthrax LF inh2
Nc1cc(=O)[nH]c(SCC(=O)Nc2cccc(Cl)c2)n1	-2	17592*	-3	-6	3	-1
COc1cc(NC(=O)C(F)(F)F)cc(OC)c1	-1	16433*	-5	-4	12	-3
CC(=O)c1cccc(S(=O)(=O)N(CCCO)Cc2cc3ccc(C)cc3[nH]c2=O)c1	-6	24495*	-7	-2	0	0
COC(=O)c1cnn(C(=O)c2cc(OC)ccc2Br)c1N	1	23297*	-2	-15	-8	-2
COc1ccc(/C(C)=N/NC(=O)CNC(=O)Cc2ccccc2)c(OC)c1	2	3753	38*	·	-2	21
CC(C)Oc1ccc(C(O)=C2C(=O)C(=O)N(CCCn3ccnc3)C2c2cccnc2)cc1 (configuration not stated)	·	·	·	-2	·	·
CC(C)(C)C(=O)NC[C@H](O)c1ccoc1	·	·	·	-10	·	·
